Holding throughout (format): functional
Assay [1] concerns the target Solute carrier family 2, facilitated glucose transporter member 1 (Homo sapiens) (UniProt P11166). The experiment in a line: ST_JUDE_LEISH: Cytotoxicity at 2uM final concentration against transgenic Leishmania Mexicana promastigotes LmGLUT1 that are glucose transport deficient and complemented with the human glucose transporter GLUT1. Activity is measured by DNA content using SYBR green in vitro.

For assay [2], the target named is Hexose transporter 1 (Plasmodium falciparum) (UniProt O97467). The assay is described as follows: ST_JUDE_LEISH: Cytotoxicity at 2uM final concentration against transgenic Leishmania Mexicana promastigotes LmPfHT that are glucose transport deficient and complemented with the Plasmodium falciparum hexose transporter. Activity is measured by DNA content using SYBR green in vitro.

For assay [3], the target named is Glucose transporter (Leishmania mexicana) (UniProt O61059). The experiment in a line: ST_JUDE_LEISH: Cytotoxicity at 2uM final concentration against transgenic Leishmania Mexicana promastigotes LmGT2 that are glucose transport deficient and complemented with the L. Mexicana glucose transporter 2. Activity is measured by DNA content using SYBR green in vitro.

Chain of Solute carrier family 2, facilitated glucose transporter member 1 (Homo sapiens) (P11166 whole entry): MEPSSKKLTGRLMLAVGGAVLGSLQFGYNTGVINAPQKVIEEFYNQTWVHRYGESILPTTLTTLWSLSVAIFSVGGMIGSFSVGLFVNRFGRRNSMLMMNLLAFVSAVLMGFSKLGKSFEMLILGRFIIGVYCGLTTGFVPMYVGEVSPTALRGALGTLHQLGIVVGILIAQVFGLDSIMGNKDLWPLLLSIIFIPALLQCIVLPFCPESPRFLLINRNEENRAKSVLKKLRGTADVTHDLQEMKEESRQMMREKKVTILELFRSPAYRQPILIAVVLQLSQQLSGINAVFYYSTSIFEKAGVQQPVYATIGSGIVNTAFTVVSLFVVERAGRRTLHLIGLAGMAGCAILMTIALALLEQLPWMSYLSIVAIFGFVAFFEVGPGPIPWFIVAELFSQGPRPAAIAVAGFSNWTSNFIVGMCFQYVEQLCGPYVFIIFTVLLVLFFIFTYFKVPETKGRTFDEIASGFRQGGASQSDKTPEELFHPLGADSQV

One may read the inhibition as the drop in the measured response relative to a control, in per cent. `Cc1cccc2nc(-c3cccc(-c4ccc(CNCc5cnn(-c6ccccc6)n5)cc4)c3)[nH]c12`: the inhibition in assay [1] amounted to 0.18%; in assay [2], 2.02%; in assay [3] it was 0.22%.
As to `C=CCc1cc(Br)ccc1OCCCOc1c(N)nc(N)nc1N`, the results for the inhibition in assay [1], in assay [2] and in assay [3] were 6.42%, 7.13% and 3.62%, respectively.
Regarding `O=[N+]([O-])c1ccc(-c2nc3cc(C4=NC5CCCCC5N4)ccc3[nH]2)cc1` (configuration not stated), the figures for the inhibition in assay [1], in assay [2] and in assay [3] were -0.03%, -0.65% and -4.46%, respectively.
For `CCCCOc1ccc(CNCCCCCCNCc2ccc(OCCCC)c3ccccc23)c2ccccc12`, in that order: 104%, 102% and 103%.
For `CN(C)CCC(O)C=C(c1ccc(Cl)cc1)c1ccc(Cl)cc1` (configuration not stated), in that order: 9.31%, 7.5% and 4.86%.
With `COc1cc(C(=O)N2COCC(CCCN3CCC(N4CCCC4)CC3)(c3ccc(Cl)c(Cl)c3)C2)cc(OC)c1OC` (configuration not stated), the inhibition amounted to 3.3% in assay [1], 3.39% in assay [2] and 3.67% in assay [3].
Take `CC(C)(C)c1ccc(CN2CCC(CNC(=O)c3cc(-c4ccccc4F)cs3)C2)cc1` (configuration not stated): the inhibition in assay [1] was -1.08%; in assay [2], -2.3%; in assay [3] it was 0.9%.
For `CN(C)CCN(Cc1ccccc1-c1ccc(CNCCc2ccccc2)cc1)C(=O)c1ccccc1`, in that order: 3.46%, 2.83% and 3.1%.
On to `O=C(Nc1ccccc1O)c1ccc(S(=O)(=O)c2ccc(Cl)cc2)cc1`, for which the inhibition in assay [1] was found to be 5.52%; in assay [2] it was 4.67%; in assay [3], 6.69%.
As for `COc1cc(F)c2ncc(C#N)c(CCN3CCC(NCc4ccc5c(c4)OCCO5)CC3)c2c1`, the results for the inhibition in assay [1], in assay [2] and in assay [3] were 91.3%, 95.1% and 93.9%, respectively.
For `CC1CCN(CCNC(=O)c2ccc3c(=O)n(Cc4ccc(Cl)cc4)c(=S)[nH]c3c2)CC1`, the inhibition in assay [1] came to 1.28%; in assay [2] it was 2.93%; in assay [3] it was 1.91%.
Regarding `CC1=NN(c2ccc(C)c(C)c2)C(=O)C1=NNc1cccc(-c2cccc(NC(=O)OC(C)(C)C)c2)c1O`, the inhibition came to 1.48% in assay [1], 1.44% in assay [2] and 0.04% in assay [3].
Regarding `COc1ccccc1N1CCN(c2cccc(F)c2C#N)CC1`, the inhibition in assay [1] was 8.24%; in assay [2], 6.93%; in assay [3], 6.12%.
On to `COc1cc(Cc2cnc(N)nc2N)cc(OCCCCCC(=O)O)c1OC`, for which the inhibition in assay [1] worked out at 6.91%; in assay [2], 5.78%; in assay [3], 5.12%.
In the case of `N#Cc1ccc2c(c1)CCN(CCC1CCC(NC(=O)c3cc4ccc(Cl)cc4[nH]3)CC1)C2` (configuration not stated), the values for the inhibition in assay [1], in assay [2] and in assay [3] were 1.73%, -0.22% and -0.76%, respectively.
For `Cc1cccc(Cn2c(C(N)=O)nn(-c3ccc([N+](=O)[O-])cc3C#N)c2=S)c1`, in that order: 11.5%, 11.7% and 11.7%.
Take `Cc1nc(-c2ccc(-c3ccc(C(=O)Nc4ccc(I)c(OCCN5CCCC5)c4)cc3)c(C)c2)no1`: the inhibition in assay [1] turned out to be 3.85%; in assay [2] it was 3.48%; in assay [3], 1.38%.
For `CN1CCCc2ccc(NC(=O)c3cnc(-c4ccccc4)cn3)cc21`, in that order: 0.24%, 0.87% and -0.23%.
In the case of `NCCCN(Cc1ccc(Cl)c(Cl)c1)C(=O)Nc1ccc(Cl)c(Cl)c1`, the inhibition in assay [1] turned out to be 14.3%; in assay [2] it was 9.33%; in assay [3], 10.1%.
As for `Cc1cc2nc(-c3ccc(C(=O)NCCCc4ccccc4)cc3)[nH]c2cc1C`, the inhibition stood at 9.41% in assay [1], 9.39% in assay [2] and 10.1% in assay [3].
With `O=C1CCCN1CCCNCc1ccc(-c2ccc(-c3nc4cc(C(F)(F)F)ccc4[nH]3)cc2)cc1`, the inhibition in assay [1] came out at 3.36%; in assay [2], 2.91%; in assay [3], 2.6%.
In the case of `CSc1ccc(NC(=O)Nc2cc(C)nc3ccccc23)cc1`, the inhibition in assay [1] was 10.3%; in assay [2] it was 10.8%; in assay [3] it was 10.3%.
As to `O=C(COc1ccccc1)N(Cc1ccc(-c2ccc(CNC3Cc4ccccc4C3)cc2)cc1)C1CCNCC1`, the inhibition is 2.8% in assay [1], 2.48% in assay [2] and 2.61% in assay [3].
For `NC1=NC(c2ccccc2)(c2ccccc2)C(=O)N1Cc1ccc(-c2ccncc2)cc1`, in that order: 8.4%, 6.36% and 6.42%.
For `COc1ccc2nc(N(CCCn3ccnc3)C(=O)C=Cc3cccs3)sc2c1`, in that order: 3.73%, 3.16% and -2.84%.
Regarding `CCc1ccc(NC(=O)c2ccc(CN3CCCN(Cc4cccs4)CC3)cc2)cc1`, the inhibition was determined as 13.8% in assay [1], 12.6% in assay [2] and 14.9% in assay [3].
The matching figures for `CCc1ccc(C2CCN(CCCCNC(=O)c3ccc(NC(=O)c4ccc(Cl)cc4)cc3)CC2)c(OCCO)c1`: 3.01%, 2.33% and 1.61%.
As to `O=C(Nc1nc(-c2ccccn2)cc2ccccc12)c1cccc(Cl)c1`, the inhibition in assay [1] turned out to be 10.1%; in assay [2] it was 9.58%; in assay [3] it was 8.17%.
In the case of `c1cc(CNCC2CCN(CC3CCCCC3)CC2)cc(-n2ccnc2)c1`, the inhibition in assay [1] is -1.01%; in assay [2], -0.61%; in assay [3], 0.1%.
For `O=C(/C=C/c1ccc(Cl)c(Cl)c1)NCCCCCN1CCC(NC(=O)Nc2cccc(Cl)c2)CC1`, in that order: 3.22%, 4.71% and 3.33%.
On to `O=C(Cc1cccnc1)Nc1cccc(-c2cccc(-c3nc4cc(C(F)(F)F)ccc4[nH]3)c2)c1`, for which the inhibition in assay [1] is 2.67%; in assay [2], 1.57%; in assay [3], 1.35%.
On to `O=C(Cn1c(CCc2cccc(F)c2F)cc(=O)c2ccccc21)N(CCN1CCCCC1)Cc1ccc(-c2ccc(C(F)(F)F)cc2)cc1`, for which the inhibition came out at 6.77% in assay [1], 5.08% in assay [2] and 3.76% in assay [3].
The matching figures for `COc1ccc2c(c1)ncn2-c1cc(OCc2ccncc2Br)c(C(N)=O)s1`: 1.09%, 1.34% and 2.35%.
For `CS(=O)(=O)c1ccc2[nH]c(-c3cc(-c4cccc(F)c4)cnc3N)nc2c1`, the inhibition in assay [1] was determined as 5.71%; in assay [2], 3.53%; in assay [3], 3.04%.
As for `O=C(Nc1ccc(-c2ccccc2)cc1)Nc1cccc(Cn2ncc(N3CCCNCC3)c(Cl)c2=O)c1`, the inhibition in assay [1] came to 1.74%; in assay [2], 0.84%; in assay [3], 0.04%.
Take `Cc1cccc2nc(-c3ccc(-c4cccc(NC(=O)Nc5ccc(Cl)c(Cl)c5)c4)s3)[nH]c12`: the values for the inhibition in assay [1], in assay [2] and in assay [3] were 0.85%, -0.11% and 0.38%, respectively.
Consider `COc1ccc(CNCc2cccc(-c3ccc(-c4nc5ccccc5[nH]4)cc3)c2)cc1`, for which the figures for the inhibition in assay [1], in assay [2] and in assay [3] were 3.35%, 1.89% and 3.52%, respectively.
`CCCCNCC(O)COc1ccccc1-c1ccc(N/N=C/c2cccc3ccccc23)nn1` (configuration not stated): the figures for the inhibition in assay [1], in assay [2] and in assay [3] were 3.78%, 3.6% and 1.78%, respectively.
Regarding `CC(C)NCc1ccc(-c2cccc(NC(=O)c3ccc(F)cc3)c2)cc1`, the inhibition amounted to 6.57% in assay [1], 9.15% in assay [2] and 6.89% in assay [3].
On to `CN(C)CCCNCc1ccc(-c2ccc(F)c(Cl)c2)o1`, for which the figures for the inhibition in assay [1], in assay [2] and in assay [3] were -0.74%, 0.82% and -0.76%, respectively.
On to `Cc1noc(-c2ccc(N3CCC(C(=O)N4CCN(C(C)C)CC4)CC3)cc2)n1`, for which the inhibition in assay [1] is 1.72%; in assay [2], 2.07%; in assay [3], 2%.
As for `O=C(Nc1ccc2c(c1)CNCC2)c1ccc(-c2ccc(Cl)cc2)cc1`, the inhibition in assay [1] is 105%; in assay [2], 95.6%; in assay [3], 84%.
With `Cc1ccc(C2=NNC3(S2)C(=O)Nc2ccc(C)cc23)cc1` (configuration not stated), the values for the inhibition in assay [1], in assay [2] and in assay [3] were -2.4%, 2.71% and 3.44%, respectively.
As to `OC1(Cc2ccccc2)CCN(Cc2cccc(-c3c[nH]c4nc(NC5CCCC5)ncc34)c2)CC1`, the figures for the inhibition in assay [1], in assay [2] and in assay [3] were 9.83%, 8.36% and 6.99%, respectively.
As to `CCOCCCn1c(=N)c(C(=O)NCc2ccc(OC)cc2)cc2c(=O)n3cccc(C)c3nc21`, the inhibition in assay [1] was 3.85%; in assay [2], 5.36%; in assay [3] it was 3.8%.
Turning to `CC1CC1C(=O)NC1CCN(CC2(c3ccccc3)CCCCC2)CC1` (configuration not stated), the figures for the inhibition in assay [1], in assay [2] and in assay [3] were 0.87%, 1.18% and -0.67%, respectively.
For `CC(=O)OCCN1C(=O)c2ccc3c4c(ccc(c24)C1=O)C(=O)N(CCOC(C)=O)C3=O`, in that order: 3.05%, 2.04% and 0.78%.
In the case of `CO/C(=C\C=C\c1cc2cc(Cl)c(Cl)cc2[nH]1)C(=O)NCCCN1CCN(c2cccc(O)c2)CC1`, the results for the inhibition in assay [1], in assay [2] and in assay [3] were 10.4%, 11.7% and 11.8%, respectively.
For `O=C(NC1CCCC1)c1ccc(N2CCC(NCc3cccc(C(F)(F)F)c3)CC2)cc1`, in that order: -0.33%, -0.97% and 0.59%.

These data come from ChEMBL document CHEMBL3433997, “St. Jude Leishmania screening dataset” (2016).
